# Laboratory results from PubChem BioAssay AID463173 (ICCB-Longwood Screening Facility, Harvard Medical School, 2010).
# The whole screen tested about 52,000 compounds, of which about 4,300 (8.3%) were called active. This is one part of a sample in which actives are shown more often than they occur. Rule as the data show it: active = survival mostly below about 52% (no sharp cut-off); inactive = mostly above about 56%.
# Test system: DeltatarO mutant
# Assay: S. aureus survival, RN4220 and DeltatarO strains – OD600, teichoic acid synthesis inhibitors, primary screen (AID 463173)
# Conditions: S. aureus RN4220 wild type/DeltatarO growth, OD600, 18 h, stronger effect = lower value, screened at 18.75 µg/mL (by protocol)
row,SMILES,survival
1,Cc1ccc2nc(-c3ccc(NC(=O)COc4c(C)ccc(C)c4C)cc3)sc2c1,38% (active)
2,COc1cc(C(=O)Nc2ccc(Cl)c(-c3nc4ncccc4o3)c2)cc(OC)c1OC,123% (inactive)
3,Cn1c(=O)[nH]c2cc(-c3noc(-c4cccc(Cl)c4)n3)ccc21,87% (inactive)
4,N#CCCn1c(=O)n(CCC#N)c(=O)n(CCC#N)c1=O,79% (inactive)
5,O=C(CSc1nnc(COc2ccc(F)cc2)o1)N1c2ccccc2CCc2ccccc21,65% (inactive)
6,Cc1cccc(C(=O)Nc2ccc3oc(-c4cccc5c(Br)cccc45)nc3c2)c1,67% (inactive)
7,O=C(COCc1cc(-c2cccs2)on1)N1CCN(c2cccc(Cl)c2)CC1,37% (active)
8,Cc1ccc2oc(=O)n(CCNC(=O)Nc3ccccc3Cl)c2c1,72% (inactive)
9,COC(=O)c1ccccc1NC(=O)C1=C(C)C(=O)OC12CCCCCC2,84% (inactive)
10,CCOC(=O)c1c(NC(=O)c2cc(-c3ccc(Br)cc3)on2)sc(C)c1C,166% (inactive)
11,O=C(Nc1nnc(S(=O)(=O)N2CCCc3ccccc32)s1)c1cccc(F)c1,7% (active)
12,Cn1c(=O)c2c(-c3ccccc3Cl)n(-c3cc(Cl)ccc3O)cc2n(C)c1=O,53% (active)
13,CC(=O)N1CCCc2cc(S(=O)(=O)NCc3ccccc3Cl)ccc21,112% (inactive)
14,Cc1ccc2c(=O)cc(C(=O)Nc3ccc(S(=O)(=O)N4CCCCCC4)cc3)oc2c1,106% (inactive)
15,Cc1cc(OCC(O)CN2CCN(c3cccc(Cl)c3)CC2)ccc1Cl (stereo not given),-1% (active)
16,CCCc1cc(C(=O)Nc2c(C)nn(Cc3ccc(C)cc3)c2C)no1,73% (inactive)
17,COC(=O)c1cc(Nc2nc3ccccc3nc2NS(=O)(=O)c2ccc(C)cc2)ccc1Cl,29% (active)
18,CC(=O)Nc1ccc(/C=C/c2noc(-c3ccccc3O)n2)cc1,75% (inactive)
19,O=C(Nc1c(-c2ccc(F)cc2)nc2ccccn12)c1ccccc1F,139% (inactive)
20,O=C1C2C3c4ccccc4C(c4ccccc43)C2C(=O)N1C(CO)(CO)CO (stereo not given),102% (inactive)
21,COc1cc(-c2nc(-c3ccccc3)c(-c3ccc(Br)cc3)[nH]2)cc(OC)c1O,0% (active)
22,COc1ccc(Nc2c(-c3ccc(Cl)cc3)nc3cnccn23)cc1OC,58% (inactive)
23,COc1ccc(CNC(=O)Nc2ccc3c(c2)N(C)C(=O)c2ccccc2S3)cc1OC,61% (inactive)
24,O=S(=O)(c1ccc(Cl)cc1)c1nc(-c2cccs2)oc1SCc1ccc(F)cc1,67% (inactive)
25,CCOC(=O)c1c(S(=O)(=O)N2CCCC(C(=O)Nc3cc(C)ccc3OC)C2)c(C)n(C)c1C (stereo not given),75% (inactive)

row,SMILES,survival
1,COc1ccc(CNC(=O)CN2C(=O)CSc3ccc(S(=O)(=O)N4CCOCC4)cc32)c(OC)c1,91% (inactive)
2,CCn1c(C(=O)N2CCC(C(=O)N3CCN(c4cc(C)ccc4C)CC3)CC2)cc2sccc21,51% (inactive)
3,CC(C)CN(c1ccccc1)S(=O)(=O)c1nnc(NC(=O)C2CCCCC2)s1,51% (inactive)
4,COc1ccc(OC)c(NC(=O)CN2C(=O)CCc3cc(S(=O)(=O)N4CCCCC4)ccc32)c1,32% (active)
5,CCOC(=O)c1cnc2c(C)cc(Cl)cc2c1NCCc1ccc(OC)c(OC)c1,31% (active)
6,O=C(Nc1ccc(N2CCC(c3ccccc3)C2)c(C(=O)O)c1)c1ccc(Cl)cc1 (stereo not given),60% (inactive)
7,COc1ccc(CNC(=O)c2ccc3c(c2)CCN3S(=O)(=O)c2ccc(C)cc2)cc1,55% (inactive)
8,COc1ccc(NC(=O)CSCc2cc(=O)c3cc(C)ccc3[nH]2)cc1,68% (inactive)
9,Cc1cc(O)c(C(=O)c2cnc3c(c2)COc2ccccc2-3)cc1Cl,76% (inactive)
10,O=C(NC1CCCC1)C(c1ccsc1)N(C(=O)Cc1cccs1)c1ccccc1 (stereo not given),86% (inactive)
11,Cc1ccc(C)c(OCCn2c(-c3ccc(Cl)cc3)nc3ccccc3c2=O)c1C,73% (inactive)
12,Cc1oc(-c2ccccc2Cl)nc1CS(=O)CC(=O)NCc1ccccc1Cl (stereo not given),54% (inactive)
13,CCOC(=O)c1cc(OC(=O)c2ccc(Cl)cc2)n(-c2ccccc2)n1,85% (active)
14,CCOC(=O)c1c(C)n(-c2ccccc2)c2ccc(OC(=O)c3cccc(Cl)c3)cc12,79% (inactive)
15,Cc1ccc2c(c1)-c1onc(C(=O)N(C)c3cccc(C(F)(F)F)c3)c1CO2,108% (inactive)
16,COc1ccc2[nH]cc(CCN=C(NC(=O)c3ccccc3F)Nc3nc(C)cc(C)n3)c2c1,99% (inactive)
17,COc1ccc(C(=O)Nc2c(C(=O)c3ccccc3)oc3ccccc23)cc1,72% (inactive)
18,O=C(c1cc(=O)c2cc(Cl)ccc2o1)N(Cc1ccccc1)C1CCS(=O)(=O)C1 (stereo not given),51% (inactive)
19,O=C(Cn1cnc2onc(-c3ccc(F)cc3)c2c1=O)Nc1ccc(F)c(Cl)c1,84% (inactive)
20,Cc1ccc2[nH]c(=O)c(CN(CC3COCCO3)C(=O)Nc3ccccc3F)cc2c1 (stereo not given),96% (inactive)
21,COc1cc(CN2CCN(S(=O)(=O)c3ccccc3)CC2)cc(OC)c1O,57% (inactive)
22,CCOc1ccc(C(=O)Nc2ccc(NC(=O)c3ccccc3)cc2)cc1Br,85% (inactive)
23,CC1=C(C(=O)Nc2cccc(Cl)c2C)C2(CCCCCC2)OC1=O,0% (active)
24,CCN(CC)c1ccc2c(c1)OC(N)=C(C#N)C2c1cccc(F)c1 (stereo not given),2% (active)
25,Cc1cc(NS(=O)(=O)c2ccc(NC(=O)COc3cc(C)c(Br)cc3C(C)C)cc2)no1,13% (active)

row,SMILES,survival
1,O=C(Cn1ncn2c(cc3ccccc32)c1=O)NCc1ccc(F)cc1,104% (inactive)
2,COc1ccc(Nc2nc3ccccc3c3nnc(C)n23)cc1Cl,48% (inactive)
3,Cc1ccc(C)c(NC(=O)C2CCCN2S(=O)(=O)c2ccc3c(c2)n(C)c(=O)c(=O)n3C)c1 (stereo not given),38% (active)
4,COc1cccc(C(=O)Nc2ccc(C(=O)OCc3cc(=O)n4cc(C)sc4n3)cc2)c1,66% (inactive)
5,CCN(CC)C(=O)c1sc2c(c1C)c(=O)n(-c1ccc(C)c(C)c1)c(=O)n2Cc1cc(=O)n2c(C)cccc2n1,49% (inactive)
6,CCN(CC)CCNC(=O)c1ccc(CSc2nc3ccncc3n2Cc2cccc(F)c2)cc1,92% (inactive)
7,Cc1nn(-c2ccccc2)c2sc(C(=O)NN=C3CCCC3)cc12,109% (inactive)
8,COC(=O)c1ccc(NC(=O)CN(C)S(=O)(=O)c2ccc(Br)s2)cc1,73% (inactive)
9,CCCOc1ccc(CNC(=O)C(CC)n2nc(C)c3sc4ccccc4c3c2=O)cc1 (stereo not given),69% (inactive)
10,CNS(=O)(=O)c1cn(CC(=O)N2CCN(c3ccc(C(C)=O)cc3)CC2)cc1S(=O)(=O)NC,37% (active)
11,CCCCN(C)CCCNC(=O)C1CCN(S(=O)(=O)CC)CC1,108% (inactive)
12,CCc1cccc(CC)c1NC(=O)Cn1nnc2sc3c(c2c1=O)CCCC3,142% (inactive)
13,Cc1cc(OCC(=O)Nc2sc3c(c2C#N)CCC(C)C3)ccc1Cl (stereo not given),78% (inactive)
14,Cc1ccc2c(c1)cc1c(=O)n(CC(=O)NCc3ccco3)nc(C)n12,84% (inactive)
15,COc1ccc(C)cc1NC(=O)CC(=O)Nc1ccc2nc3n(c(=O)c2c1)CCCCC3,89% (inactive)
16,Cc1ccc(CSCC(=O)N2CCN(c3ccc(F)cc3)CC2)cc1,70% (inactive)
17,CCOC(=O)c1c(NC(C)=O)sc2c(NC(C)=O)cccc12,69% (inactive)
18,COc1ccc(CNC(=O)c2cccn2-c2nnc(N3CCCCC3)s2)c(OC)c1,0% (active)
19,CCCC(c1nnnn1Cc1ccccc1)N1CCN(c2ccccc2)CC1 (stereo not given),42% (active)
20,CN1CCSc2ccc(C(=O)NCc3ccccc3)cc21,67% (inactive)
21,Cc1ccc(CNC(=O)C2CCN(c3nn4cc(-c5ccc(F)cc5)nc4s3)CC2)cc1,87% (inactive)
22,COc1ccc(NC(=O)Cn2c(=O)n(Cc3ccccc3)c(=O)c3oc4ccccc4c32)cc1Cl,85% (inactive)
23,CC1CCN(c2nc3c(S(=O)(=O)c4ccccc4)nnn3c3ccc(Cl)cc23)CC1,69% (inactive)
24,COc1ccc(OC(=O)CSc2nnc(-c3ccc(F)cc3)o2)cc1,109% (inactive)
25,CN1CCc2c(sc(NC(=O)CSc3ccccc3)c2-c2nc3ccccc3s2)C1,73% (inactive)

row,SMILES,survival
1,COc1cccc(NC(=O)CCN2C(=O)c3ccccc3Sc3ncccc32)c1,102% (inactive)
2,Cc1ccc(C)c(NC(=O)CN2CCN(C3CCCCC3)C(=O)C2=O)c1,94% (inactive)
3,Cc1ccc(O)c(-c2n[nH]c3c2C(c2ccc(F)cc2)N(Cc2ccco2)C3=O)c1 (stereo not given),2% (active)
4,CCOc1ccc(S(=O)(=O)N(CC(=O)Nc2ccc3c(c2)OCO3)c2ccccc2)cc1,72% (inactive)
5,CCC1CN(C(=O)N2CCC(C(=O)N3CCN(c4cccc(C)c4C)CC3)CC2)c2ccccc2O1 (stereo not given),62% (inactive)
6,O=C(Nc1cccc(C(F)(F)F)c1)c1cc2nc(-c3ccccc3)cc(C(F)(F)F)n2n1,60% (inactive)
7,Cc1ccc(-c2ccc(=O)n(CC(=O)NCCc3ccc(Cl)cc3)n2)cc1,69% (inactive)
8,O=C(c1cc(S(=O)(=O)N2CCCC2)c[nH]1)N1CCN(c2cccc(Cl)c2)CC1,98% (inactive)
9,Oc1ccccc1-c1nc(/C=C/c2ccc(F)cc2)nn1-c1ccccc1,26% (active)
10,CCN1CCN(c2cc(C)c3cc(NC(=O)/C=C/c4ccc(C)cc4)ccc3n2)CC1,52% (inactive)
11,CCc1ccc(NC(=O)c2sc3nc(C)c(Cl)c(C)c3c2NC(=O)c2ccccc2)cc1,76% (inactive)
12,CCc1ccc(C2CC(=O)c3c([nH]c(C(=O)OC4CCCC4)c3C)C2)cc1 (stereo not given),97% (inactive)
13,CCC(=O)Nc1nnc(S(=O)(=O)N2c3ccccc3CC2C)s1 (stereo not given),92% (inactive)
14,CCc1ccc(CNC(=O)CSc2cc(=O)n(C)c3ccc(Cl)cc23)cc1,31% (active)
15,COC(=O)Cn1c(SCCOc2ccccc2OC)nc2ccccc21,51% (inactive)
16,COc1cccc(CN(C(=O)c2oc3cc(C)ccc3c2C)C2CCS(=O)(=O)C2)c1 (stereo not given),57% (inactive)
17,Cc1cccc(N2CCN(c3ncnc4c3nc3n4CCCCC3)CC2)c1C,95% (inactive)
18,COc1ccc(OC)c(/C=C(/C#N)c2nc(-c3ccc(-c4ccccc4)cc3)cs2)c1,52% (inactive)
19,COc1ccccc1CNC(=O)CCC1N=C2c3ccccc3N=C(SCC(=O)NCCc3ccccc3)N2C1=O (stereo not given),131% (inactive)
20,O=C(NCc1ccc2c(c1)CCN2C(=O)c1ccc(Cl)cc1)c1ccco1,80% (inactive)
21,Cc1ccc(NC(=O)C(=O)NCC(c2cccnc2)N2CCN(c3ccccc3F)CC2)cc1Cl (stereo not given),73% (inactive)
22,O=C(Nc1cccc(Cl)c1N1CCOCC1)c1ccco1,90% (inactive)
23,O=C(Nc1ccc(C(=O)N2CCN(c3cccc(Cl)c3)CC2)cc1)c1nsc2ccccc12,79% (inactive)
24,CCOC(=O)c1c(NC(=O)c2ccc(OC)c(OC)c2)sc2c1CCCCC2,58% (inactive)
25,CCOC(=O)c1ccc(NC(=O)c2c(NCc3cccs3)sc3c2CCCC3)cc1,78% (inactive)
